The text below walks through data of PubChem BioAssay (Tox21).

“And” between values parts separate entries of the source, which are not always exact repeats. Equal values may be shown once. Inconclusive results are not listed. Where a structure was tested more than once in an assay, its records may differ in their call. The source made the active and inactive calls. Unless noted, the call rests on the fitted dose curve; in most records, active means well fitted curve in the direction sought with a large enough effect in the repeat runs; inconclusive means weak or mixed curves; inactive means no such curve, though single readings can be large; an effect the other way counts as inactive or inconclusive.

Assay [1] is described as follows: qHTS assay to identify aromatase inhibitors - cell viability counter screen (AID 743084).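 Further: cells stimulated with testosterone during compound exposure; nearly all actives have a fitted effect of over 55% in size.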 Further: potency means the concentration at half of the fitted maximal effect. On the technique in general: In qHTS, concentration-response curves come from the screen itself.
Assay [2] addresses Aryl hydrocarbon receptor (Homo sapiens) (UniProt P35869). The assay can be described thus: qHTS assay to identify small molecule that activate the aryl hydrocarbon receptor (AhR) signaling pathway (AID 743085). Further: nearly all actives have a fitted effect of over 15% in size. Further: potency means the concentration at half of the fitted maximal effect.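 On activation: HG2L7.5c1 human HepG2 liver cells with stably integrated DRE-driven firefly reporter; series mostly up to about 70 µM.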 In outline:
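Steps: seed HepG2-AhR-luc cells; allow 5 h at 37C; pin-transfer test compound or vehicle; incubate 24 h at 37C; add viability dye (30 min, 37C) and read fluorescence; add luciferase substrate (30 min, RT) and read luminescence.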

A short description of assay [3]: qHTS assay to identify small molecule that activate the aryl hydrocarbon receptor (AhR) signaling pathway - cell viability counter screen (AID 743086). Further: series mostly up to about 70 µM; nearly all actives have a fitted effect of over 45% in size. The essentials: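 Cytotoxicity counter screen: CellTiter-Fluor signal (30 min, 37 C) in 4000 HepG2 cells/well carrying the DRE-luciferase reporter, following 24 h compound exposure at 37 C.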
The target in assay [4] is Peroxisome proliferator-activated receptor gamma (Homo sapiens) (UniProt P37231). The assay can be described thus: qHTS assay to identify small molecule agonists of the peroxisome proliferator-activated receptor gamma (PPARg) signaling pathway (AID 743094; active means well fitted activation curve with a large enough effect in the signal ratio in the repeat runs, not every such curve was filed as active; the % refers to the signal ratio). In outline:
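Agonist activity was taken from a beta-lactamase reporter (FRET substrate, 1 h at room temperature) in HEK293H cells carrying a PPARg UAS-bla construct. Compounds in DMSO were incubated 17 h at 37C after a 5 h cell pre-incubation.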

The nature of assay [5]: qHTS assay to identify small molecule antagonists of the peroxisome proliferator-activated receptor gamma (PPARg) signaling pathway - cell viability counter screen (AID 743194). Further: nearly all actives have a fitted effect of over 55% in size. Further: potency means the concentration at half of the fitted maximal effect. As to conditions: Potency: co-treated with 50 nM rosiglitazone unless noted. The essentials:
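Viability was measured as CellTiter-Glo luminescence in GeneBLAzer PPARg UAS-bla HEK293H cells. These cells had been exposed 17 h at 37 C to compounds together with rosiglitazone at 50 nM final, with the beta-lactamase readout taken in the same wells.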

Assay [6] in a line: qHTS assay for small molecule agonists of the antioxidant response element (ARE) signaling pathway - cell viability counter screen (AID 743203; calls by dose curve; further: nearly all actives have a fitted effect of over 55% in size; further: potency means the concentration at half of the fitted maximal effect). The essentials:
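Viability counter screen: CellTiter-Glo luminescence, read after 30 min at room temperature, in ARE-bla HepG2 wells. Compound exposure lasted 16 h at 37C/5% CO2, following a 5 h pre-incubation of the cells after plating.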

Assay [7] in a line: qHTS assay for small molecule activators of the heat shock response signaling pathway - cell viability counter screen (AID 743209). Further: nearly all actives have a fitted effect of over 50% in size. The essentials:
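Cytotoxicity counter screen run in the same wells as the heat-shock bla reporter assay: HeLa HSE-bla cells, 5 h compound exposure at 37 C, viability read by CellTiter-Glo luminescence.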

Assay [8] in a line: qHTS assay for small molecule activators of the heat shock response signaling pathway (AID 743210; active means well fitted activation curve with a large enough effect in the signal ratio in the repeat runs, with a control signal flat, not every such curve was filed as active; the % refers to the signal ratio;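 further: HeLa cells with beta-lactamase reporter driven by heat shock elements; series mostly up to about 63 µM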). In outline:
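Fluorescence from a cleaved B/G FRET substrate (2.5 h, room temp) reports HSE-driven beta-lactamase in HeLa cells treated 5 h at 37 C with DMSO-dissolved compounds.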

Assay [9] in a line: qHTS assay to identify small molecule agonists of the peroxisome proliferator-activated receptor delta (PPARd) signaling pathway - cell viability counter screen (AID 743211). Further: nearly all actives have a fitted effect of over 55% in size. Further: potency means the concentration at half of the fitted maximal effect. The essentials:
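Viability of GeneBLAzer PPARd UAS-bla HEK293H cells was assessed after 17 h compound incubation at 37C, using CellTiter-Glo reagent added after the reporter read and luminescence recorded 30 min later.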

The target in assay [10] is Peroxisome proliferator-activated receptor delta (Homo sapiens) (UniProt Q03181). Description: qHTS assay to identify small molecule agonists of the peroxisome proliferator-activated receptor delta (PPARd) signaling pathway (AID 743212; calls by dose curve;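 further: HEK293H cells with PPARd UAS beta-lactamase reporter GeneBLAzer system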). In outline:
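Steps: seed PPARd-bla HEK293H cells; incubate 5 h, 37 C, 5% CO2; add compounds in DMSO; incubate, 37 C; add LiveBLAzer B/G FRET substrate; hold 2 h at room temperature; measure fluorescence.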

Assay [11] is described as follows: qHTS assay to identify small molecule antagonists of the peroxisome proliferator-activated receptor delta (PPARd) signaling pathway - cell viability counter screen (AID 743213). Further: nearly all actives have a fitted effect of over 50% in size. Further: potency means the concentration at half of the fitted maximal effect. The essentials:
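HEK293H cells with the PPARd UAS-bla reporter, co-treated 17 h at 37 C with compounds and L165041 (300 nM final), were lysed with CellTiter-Glo. Luminescence indicated viable cell content.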

The nature of assay [12]: qHTS assay to identify small molecule agonists of the farnesoid-X-receptor (FXR) signaling pathway - cell viability counter screen (AID 743218). Further: nearly all actives have a fitted effect of over 45% in size. Further: potency means the concentration at half of the fitted maximal effect. The essentials: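 Viability counter screen in the same wells: CellTiter-Glo luminescence, 30 min room-temperature incubation, measured after the beta-lactamase read. Cells were GeneBLAzer FXR-UAS-bla HEK 293T, compound-treated 16 h at 37C.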

The nature of assay [13]: qHTS assay to identify small molecule antagonists of the farnesoid-X-receptor (FXR) signaling pathway - cell viability counter screen (AID 743221; active means well fitted cell-killing curve with a large enough effect in the repeat runs, not every such curve was filed as active; further: nearly all actives have a fitted effect of over 50% in size). The essentials: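 Quantitative HTS of the Tox21 10K library run in parallel with the beta-lactamase reporter read. HEK 293T cells carrying a UAS-driven bla reporter got compound and 50 uM CDCA (final) for 16 h; ATP-based luminescence followed.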

The target in assay [14] is Vitamin D3 receptor (Homo sapiens) (UniProt P11473). Description: qHTS assay to identify small molecule agonists of the vitamin D receptor (VDR) signaling pathway (AID 743222; calls by dose curve). The essentials: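 Agonist mode, beta-lactamase reporter: fluorescence from LiveBLAzer B/G FRET substrate (2 h, room temperature) read after 16 h compound treatment at 37 C of VDR-bla cells, which were pre-incubated 4 h after seeding.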

The target is the same in assay [15]. The assay can be described thus: qHTS assay to identify small molecule antagonists of the vitamin D receptor (VDR) signaling pathway (AID 743223; active means well fitted inhibition curve with a large enough effect in the signal ratio in the repeat runs, not every such curve was filed as active; the % refers to the signal ratio; further: potency means the concentration at half of the fitted maximal effect). The essentials:
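Fluorescence from LiveBLAzer B/G FRET substrate, read after 2 h at room temperature, reflects beta-lactamase reporter activity in VDR-bla cells treated 16 h at 37C with compounds and agonist 1alpha,25-dihydroxyvitamin D3 (3 nM final).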

Assay [16] addresses Peroxisome proliferator-activated receptor gamma (Homo sapiens) (UniProt P37231). The assay can be described thus: qHTS assay to identify small molecule antagonists of the peroxisome proliferator-activated receptor gamma (PPARg) signaling pathway (AID 743191; calls by dose curve; further: nearly all actives have a fitted effect of over 30% in size; further: potency means the concentration at half of the fitted maximal effect). In outline:
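Beta-lactamase reporter under UAS control in HEK293H PPARg-bla cells; compound treatment 17 h at 37C. Read-out: fluorescence intensity after 1 h room-temperature incubation with LiveBLAzer B/G FRET substrate.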

Assay [17] in a line: qHTS assay for small molecule agonists of the antioxidant response element (ARE) signaling pathway (AID 743202; active means well fitted activation curve with a large enough effect in the signal ratio in the repeat runs, not every such curve was filed as active; the % refers to the signal ratio; further: potency means the concentration at half of the fitted maximal effect). In outline: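 Beta-lactamase reporter activity, read as fluorescence intensity, reflects ARE/Nrf2 pathway induction in HepG2 cells after 16 h compound exposure at 37 C; substrate loading was 2 h at room temperature.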
The target in assay [18] is Peroxisome proliferator-activated receptor delta (Homo sapiens) (UniProt Q03181). Description: qHTS assay to identify small molecule antagonists of the peroxisome proliferator-activated receptor delta (PPARd) signaling pathway (AID 743215; active means well fitted inhibition curve with a large enough effect in the signal ratio in the repeat runs, not every such curve was filed as active; the % refers to the signal ratio;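 further: cells stimulated with agonist L165041 at 300 nM final during compound exposure; series mostly up to about 62 µM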). In outline:
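Agonist L165041 (300 nM final) added with compound to PPARd-bla HEK293H UAS-bla reporter cells; 17 h incubation at 37 C. Read-out: LiveBLAzer FRET substrate, 2 h at room temperature, fluorescence intensity.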

In assay [19] the target is Bile acid receptor (Homo sapiens) (UniProt Q96RI1). The assay can be described thus: qHTS assay to identify small molecule antagonists of the farnesoid-X-receptor (FXR) signaling pathway (AID 743217; active means well fitted inhibition curve with a large enough effect in the signal ratio in the repeat runs, not every such curve was filed as active; the % refers to the signal ratio). The essentials: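 Antagonist mode: chenodeoxycholic acid at 50 uM final stimulates a UAS-driven beta-lactamase reporter in HEK 293T FXR-bla cells during 16 h, 37C compound exposure. Read-out is FRET substrate fluorescence after 2 h at room temperature.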

For assay [20] the target is unchanged. The assay can be described thus: qHTS assay to identify small molecule agonists of the farnesoid-X-receptor (FXR) signaling pathway (AID 743220; active means well fitted activation curve with a large enough effect in the signal ratio in the repeat runs, not every such curve was filed as active; the % refers to the signal ratio). The essentials:
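FXR-UAS-bla HEK 293T cells carrying a UAS-driven beta-lactamase reporter were plated for 5 h at 37C/5% CO2, then exposed to DMSO-dissolved Tox21 10K compounds for 16 h at 37C. A LiveBLAzer B/G FRET substrate was loaded for 2 h at room temperature before fluorescence reading.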

Sequence of Peroxisome proliferator-activated receptor gamma (Homo sapiens) (P37231 whole entry, looked up): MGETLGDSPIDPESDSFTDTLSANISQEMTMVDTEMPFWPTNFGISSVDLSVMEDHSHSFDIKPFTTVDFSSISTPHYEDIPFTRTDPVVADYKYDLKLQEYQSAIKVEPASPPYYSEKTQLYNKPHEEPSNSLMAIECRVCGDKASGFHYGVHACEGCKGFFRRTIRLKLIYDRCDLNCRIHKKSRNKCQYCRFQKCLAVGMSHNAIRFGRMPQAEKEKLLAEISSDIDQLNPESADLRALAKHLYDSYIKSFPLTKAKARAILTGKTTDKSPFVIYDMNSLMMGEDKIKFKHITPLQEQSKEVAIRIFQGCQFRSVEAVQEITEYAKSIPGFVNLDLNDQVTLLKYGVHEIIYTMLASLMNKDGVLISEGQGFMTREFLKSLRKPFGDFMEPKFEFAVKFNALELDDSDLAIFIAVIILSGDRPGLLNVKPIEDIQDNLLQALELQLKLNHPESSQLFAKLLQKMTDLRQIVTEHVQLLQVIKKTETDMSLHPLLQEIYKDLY
Sequence of Bile acid receptor (Homo sapiens) (Q96RI1 whole entry, looked up): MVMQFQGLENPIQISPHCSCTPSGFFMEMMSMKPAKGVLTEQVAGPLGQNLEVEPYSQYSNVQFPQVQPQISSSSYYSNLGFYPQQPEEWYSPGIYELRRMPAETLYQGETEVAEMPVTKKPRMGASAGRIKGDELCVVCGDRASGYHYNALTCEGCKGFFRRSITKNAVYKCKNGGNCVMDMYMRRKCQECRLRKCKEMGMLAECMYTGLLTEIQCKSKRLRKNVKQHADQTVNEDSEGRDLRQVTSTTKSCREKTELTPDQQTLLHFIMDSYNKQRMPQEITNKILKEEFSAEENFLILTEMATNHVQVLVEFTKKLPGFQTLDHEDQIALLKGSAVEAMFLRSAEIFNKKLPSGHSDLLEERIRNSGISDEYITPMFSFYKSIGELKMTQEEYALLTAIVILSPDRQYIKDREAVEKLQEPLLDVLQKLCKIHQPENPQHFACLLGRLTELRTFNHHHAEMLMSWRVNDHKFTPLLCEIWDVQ
Sequence of Peroxisome proliferator-activated receptor delta (Homo sapiens) (Q03181 whole entry, looked up): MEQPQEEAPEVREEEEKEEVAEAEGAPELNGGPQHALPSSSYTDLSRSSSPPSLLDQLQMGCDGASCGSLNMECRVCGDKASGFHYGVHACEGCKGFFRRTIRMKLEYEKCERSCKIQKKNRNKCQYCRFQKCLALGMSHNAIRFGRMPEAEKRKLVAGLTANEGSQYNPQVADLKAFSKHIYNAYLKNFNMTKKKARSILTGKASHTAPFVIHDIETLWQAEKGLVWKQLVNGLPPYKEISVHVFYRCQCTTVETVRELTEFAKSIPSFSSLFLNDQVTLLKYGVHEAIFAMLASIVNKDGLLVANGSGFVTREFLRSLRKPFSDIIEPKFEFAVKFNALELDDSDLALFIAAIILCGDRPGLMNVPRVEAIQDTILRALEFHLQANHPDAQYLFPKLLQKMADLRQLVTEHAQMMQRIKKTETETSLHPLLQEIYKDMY
Sequence of Aryl hydrocarbon receptor (Homo sapiens) (P35869 whole entry, looked up): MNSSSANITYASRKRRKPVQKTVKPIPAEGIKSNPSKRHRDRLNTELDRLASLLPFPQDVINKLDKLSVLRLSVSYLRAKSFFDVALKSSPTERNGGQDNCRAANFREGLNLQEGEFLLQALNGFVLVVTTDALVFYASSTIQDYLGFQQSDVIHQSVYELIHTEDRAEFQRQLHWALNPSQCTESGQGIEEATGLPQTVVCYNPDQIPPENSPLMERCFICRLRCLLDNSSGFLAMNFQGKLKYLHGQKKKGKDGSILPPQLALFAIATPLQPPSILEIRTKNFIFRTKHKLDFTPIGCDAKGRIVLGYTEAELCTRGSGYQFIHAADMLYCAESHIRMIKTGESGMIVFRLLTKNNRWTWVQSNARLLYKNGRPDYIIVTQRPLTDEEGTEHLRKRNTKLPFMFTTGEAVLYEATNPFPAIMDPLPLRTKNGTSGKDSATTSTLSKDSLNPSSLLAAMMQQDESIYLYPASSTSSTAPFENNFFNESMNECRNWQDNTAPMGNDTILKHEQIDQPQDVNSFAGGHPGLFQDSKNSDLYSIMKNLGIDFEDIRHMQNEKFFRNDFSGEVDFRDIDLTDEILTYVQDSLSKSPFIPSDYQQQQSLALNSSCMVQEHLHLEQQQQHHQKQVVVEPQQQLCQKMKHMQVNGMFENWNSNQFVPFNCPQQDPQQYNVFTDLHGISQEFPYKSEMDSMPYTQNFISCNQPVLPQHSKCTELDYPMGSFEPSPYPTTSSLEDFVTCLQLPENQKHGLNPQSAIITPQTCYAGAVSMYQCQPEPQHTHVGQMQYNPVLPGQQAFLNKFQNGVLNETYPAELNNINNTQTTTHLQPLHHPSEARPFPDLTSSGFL
Sequence of Vitamin D3 receptor (Homo sapiens) (P11473 whole entry, looked up): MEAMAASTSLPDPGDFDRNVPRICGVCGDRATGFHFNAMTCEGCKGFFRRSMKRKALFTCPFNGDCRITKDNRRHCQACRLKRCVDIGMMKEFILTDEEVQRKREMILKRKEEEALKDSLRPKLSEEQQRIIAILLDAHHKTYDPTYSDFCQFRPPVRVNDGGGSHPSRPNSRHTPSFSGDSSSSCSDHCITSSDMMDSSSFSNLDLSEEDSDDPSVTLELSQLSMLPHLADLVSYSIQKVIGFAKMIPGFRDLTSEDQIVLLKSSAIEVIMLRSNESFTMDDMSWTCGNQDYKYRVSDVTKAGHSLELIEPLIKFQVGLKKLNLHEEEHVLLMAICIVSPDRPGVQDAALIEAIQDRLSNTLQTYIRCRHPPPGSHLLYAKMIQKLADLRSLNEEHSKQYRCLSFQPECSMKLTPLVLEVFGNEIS

For the molecule `O=C(c1ccccc1)c1ccc(O)c(O)c1O`, the Potency result in assay [1], in [2], in assay [3], in assay [4], in [5] and in assay [6] was “inactive” each time. The Potency entry in [7], in [8], in [9], in assay [10], in assay [11] and in [12] was “inactive” in each case. The Potency result in assay [13] and in assay [15] was “inactive” each time. For the same molecule, the molecule was classed as inactive in assay [14].
`c1cnc2c(c1)ccc1cccnc12`: the Potency is 5.5 µM (active) in assay [1]; 55 µM (active) and 54.5 µM (active) and inactive in assay [2]; 1.56 µM (active) in assay [16]; 1.23 µM (active) in assay [5]; 5.45 µM (active) in assay [6]; 698 nM (active) and 1.95 µM (active) and 692 nM (active) in assay [9]. The Potency in [11] was 0.389 µM (active); in [12], “inactive and 1.55 µM (active)”; in assay [15] it was 3.89 µM (active). Moreover, the Potency entry in assay [3] and in [7] was “inactive” each time. Moreover, in assay [14], the result was inactive.
As to `Cc1nnc(NS(=O)(=O)c2ccc(N)cc2)s1`, the Potency entry in assay [1], in assay [2], in assay [3], in assay [16], in [5] and in assay [17] was “inactive” each time. Moreover, the Potency entry in assay [6], in [8], in assay [9], in [10], in assay [11] and in assay [18] was “inactive” in each case. In addition, in assay [12], the Potency entry is “inactive”. The result in assay [14] was inactive.
In the case of `Cc1ccccc1Cl`, the Potency result in assay [1], in [2], in assay [3], in assay [16], in assay [5] and in [17] was “inactive” throughout. Moreover, the Potency result in [6], in [7], in assay [8], in assay [9], in assay [10] and in [11] was “inactive” throughout. Further, the Potency entry in assay [18], in [19], in assay [12], in assay [20], in [13] and in assay [15] was “inactive” throughout. Further, in assay [14], the molecule was called inactive.
For `CN1CCCC1=O`, the Potency result in assay [1], in [2], in [3], in assay [16], in assay [5] and in [17] was “inactive” each time. Also, the Potency result in assay [6], in assay [7], in assay [8], in assay [9], in assay [11] and in assay [12] was “inactive” each time. Besides, the Potency entry in assay [13] and in assay [15] was “inactive” in each case. For the same molecule, the outcome in assay [14] was inactive.
Turning to `Oc1ccc(Cc2ccccc2O)cc1`, the Potency result in assay [1], in assay [2], in [3], in [16], in assay [6] and in assay [7] was “inactive” throughout. Besides, the Potency result in assay [8], in assay [10], in [11], in assay [18], in assay [19] and in assay [12] was “inactive” in each case. The Potency entry in assay [20], in assay [13] and in [15] was “inactive” in each case. Further, the Potency in [17] was 30.6 µM (active). In [14], the call was inactive.
As for `O=C1CCCCCCCCCCC1`, the Potency entry in [1], in assay [2], in assay [3], in assay [16], in assay [5] and in [6] was “inactive” throughout. Moreover, the Potency entry in [8], in assay [9], in assay [10], in [11], in assay [18] and in [12] was “inactive” each time.
As to `C1CCCNCC1`, the Potency entry in assay [1], in assay [2], in assay [3], in [16], in assay [5] and in [17] was “inactive” throughout. In addition, the Potency result in assay [6], in assay [7], in assay [8], in assay [9], in [10] and in assay [11] was “inactive” in each case. The Potency entry in [18], in assay [12] and in [13] was “inactive” throughout.
In the case of `CCCCCNCCCCC`, the Potency entry in assay [1], in [2], in assay [3], in [16], in assay [5] and in assay [17] was “inactive” in each case. In addition, the Potency entry in assay [6], in assay [7], in assay [8], in assay [9], in [10] and in [11] was “inactive” each time. Further, the Potency entry in [18], in assay [12], in [13] and in [15] was “inactive” each time. Besides, the call in assay [14] was inactive.
